# KCNH2 WT inh: qHTS for Inhibitors of KCHN2 3.1: Wildtype qHTS; Voltage-gated inwardly rectifying potassium channel KCNH2 (Homo sapiens), Q12809; U2OS, BacMam KCNH2, thallium flux FluxOr; hits give low values; activity change, % at 1.84 µM; 340,000 tested, 0.37% active;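 active means maximum activity change below -70%; inconclusive means maximum activity change between -70% and -50%; inactive means maximum activity change above -50%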; further: on the % scale 0 is the no-effect control and ±100 the full control effect
#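 U2OS cells transduced with wild-type KCNH2 virus are loaded with FluxOr dye for 45 min, and thallium flux is measured in kinetic reads before and after stimulation buffer. Rate constants are normalized to DMSO controls.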
# VDR inh: Inhibitors of the vitamin D receptor (VDR): qHTS; Vitamin D3 receptor (Homo sapiens), P11473; VDR-SRC2-3 peptide fluorescence polarization, 2 h; Potency, µM, for inactives: max response, negative = inhibition, hits mostly inhibitors; 400,000 tested, 0.93% active; AID 504847, 2011; further: potency means the concentration at half of the fitted maximal effect; on the % scale 0 is the no-effect control and ±100 the full control effect
#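 Two reagent solutions held at 4 deg C in the dark were dispensed, compounds pinned at 23 nl, and the mixture incubated 2 h at room temperature. Read-out: fluorescence polarization of VDR–SRC2-3 peptide binding.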
# MBNL1-CUG inh: qHTS Assay for Inhibitors of MBNL1-poly(CUG) RNA binding. Muscleblind-like protein 1 (Homo sapiens), Q9NR56. TR-FRET MBNL1-His/biotin-(CUG)12 binding, 665/545 ratio. Potency, µM (series often up to 57.5 µM), inactives show top-dose activity change, negative = inhibition, hits mostly inhibitors. 280,000 tested, 0.036% active. AID 2675, 2010; active means well fitted inhibition curve with a large enough effect in the signal ratio, with a control signal flat, not every such curve was filed as active; inconclusive means small, poorly fitted or top-dose-only effect, or effect the other way, or a change in a side signal; inactive means no such curve, though single readings can be large or run the other way; the % refers to the signal ratio; further: potency means the concentration at half of the fitted maximal effect; on the % scale 0 is the no-effect control and ±100 the full control effect
#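 His-tagged MBNL1 binding to biotinylated (CUG)12 RNA was measured by TR-FRET using terbium anti-His antibody (0.055 ng/ul final) and streptavidin-XL665 (5 nM final). Compounds were titrated 92 nM to 58 uM; 60 min at room temperature.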
# KCNH2 3.1 block: qHTS for Inhibitors of KCHN2 3.1: Mutant qHTS | 340,000 tested, 0.95% active | Potassium voltage-gated channel subfamily H member 2, brain isoform KCNH2 3.1 (human) | activity change, % (tested at about 1.8 µM) | U2OS KCNH2 3.1, thallium flux FluxOr; hits give low values;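 active means maximum activity change below -70%; inconclusive means maximum activity change from -70% to -50%; inactive means maximum activity change above -50%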;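 further: thallium influx rate constant from kinetic fluorescence after stimulation buffer; on the % scale 0 is the no-effect control and ±100 the full control effect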
#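 Thallium flux via FluxOr fluorescence (Red40 quencher, 45 min loading) in U2OS cells virally expressing the KCNH2 3.1 isoform (1.77 x 10^8 /mL virus, overnight at 37 C). Rate constants from 2-min kinetic reads post-stimulation, normalised to positive and negative controls.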
# PLK1 PBD inh: qHTS for Inhibitors of PLK1-PDB (polo-like kinase 1 - polo-box domain): Primary Screen; Serine/threonine-protein kinase PLK1 (Homo sapiens), P53350; Potency, µM, inactives show max response, negative = inhibition, actives largely listed as inhibitors; 360,000 tested, 2.8% active; Plk1 PBD binding of FITC phosphopeptide, fluorescence polarization; further: potency means the concentration at half of the fitted maximal effect; series mostly up to about 57 µM; on the % scale 0 is the no-effect control and ±100 the full control effect; nearly all actives have a fitted effect of over 65% in size
# Target sequence (P53350 whole entry, looked up, the tested form may be a part): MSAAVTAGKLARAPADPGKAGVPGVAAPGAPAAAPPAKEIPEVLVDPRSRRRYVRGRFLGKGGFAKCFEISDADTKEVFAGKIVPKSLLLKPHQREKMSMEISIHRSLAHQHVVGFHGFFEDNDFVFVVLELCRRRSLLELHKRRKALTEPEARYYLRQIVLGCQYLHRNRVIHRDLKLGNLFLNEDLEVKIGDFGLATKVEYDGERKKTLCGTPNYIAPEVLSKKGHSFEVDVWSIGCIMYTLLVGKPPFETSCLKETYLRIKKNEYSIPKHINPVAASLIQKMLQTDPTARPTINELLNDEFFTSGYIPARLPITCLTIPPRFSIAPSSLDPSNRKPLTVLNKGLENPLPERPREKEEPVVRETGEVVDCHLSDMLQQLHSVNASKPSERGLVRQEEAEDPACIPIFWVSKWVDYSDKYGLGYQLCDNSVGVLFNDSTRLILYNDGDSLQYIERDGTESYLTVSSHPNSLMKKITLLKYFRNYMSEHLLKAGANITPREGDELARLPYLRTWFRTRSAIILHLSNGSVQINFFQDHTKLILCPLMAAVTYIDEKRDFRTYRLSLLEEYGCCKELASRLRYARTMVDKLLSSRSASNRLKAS
# CBFb-RUNX1 inh: qHTS Assay for Compounds Blocking the Interaction Between CBF-beta and RUNX1 for the Treatment of Acute Myeloid Leukemia | AlphaScreen CBFb-His/RUNX1-biotin binding, biochemical | Runt-related transcription factor 1 (Homo sapiens) + Core-binding factor subunit beta … | 230,000 tested, under 10 active | Potency, µM (titrated, usually from 59.8 µM), inactives show at the highest dose activity, negative = inhibition, actives largely listed as inhibitors; further: % of control where 0% means no effect
#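 Bead-based AlphaScreen assay; binding partners His-tagged CBF-beta and biotinylated RUNX1 at 30 nM each. Compound exposure 15 min after a 20-min protein preincubation; bead step 90 min; all steps at room temperature.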
# Active calls of the source: *; ? = inconclusive; · = not tested or not shown. Rows were chosen to be rich in hits. Some 3.8% of all compounds tested hit in one or more screens of this group. Unless noted, the call rests on the fitted dose curve; in most records, active means well fitted curve in the direction sought with a large enough effect; inconclusive means small, poorly fitted or top-dose-only effect, or another doubt; inactive means no such curve, though single readings can be large; an effect the other way counts as inactive or inconclusive.
SMILES,KCNH2 WT inh,VDR inh,MBNL1-CUG inh,KCNH2 3.1 block,PLK1 PBD inh,CBFb-RUNX1 inh
O=C(N/N=C/c1ccc(O)cc1O)C(=O)N/N=C/c1ccc(O)cc1O,16,?,-21%,-18,12µM*,·
COc1ccccc1N1CCN(C(=O)CCn2cnc3onc(-c4ccc(F)cc4)c3c2=O)CC1,·,12%,·,·,·,·
Cc1ccc(S(=O)(=O)N2[C@@H](c3ccc(Cl)cc3)C(C(=O)O)=CC[C@H]2c2cccc(Cl)c2)cc1,16,-17%,·,3,24µM*,·
CCc1ccc(NC(=O)Cn2c(=O)n(-c3cc(C)cc(C)c3)c(=O)c3oc4ccccc4c32)cc1,·,5%,·,·,·,·
Cc1cccc(C)c1NC(=O)CSc1nnc(C)n1CC1CCCO1 (centres undefined),4,-6%,-6%,0,24µM*,5%
COc1cccc(CNC(=O)Cn2ccc3cc(S(=O)(=O)N4CCCC4)ccc32)c1OC,-4,-27%,-5%,3,30µM*,·
Cc1cccc2cc(CN(Cc3cccnc3)C(=S)NCCCN(C)C)c(=O)[nH]c12,-8,?,10%,4,9.5µM*,-10%
COc1ccc(OC)c(C2Nc3c(C)cc(C)cc3-c3cc(C)nn32)c1 (centres undefined),·,-13%,·,·,·,·
COc1ccc(NC(=O)C(CC(=O)O)C(C)c2ccccc2)cc1 (centres undefined),4,?,-5%,2,9.5µM*,3%
COc1cc(NC(=O)CSc2cc(=O)n(C)c3ccccc23)cc(OC)c1OC,·,-14%,·,·,·,·
CCOc1ccc(/C=C(\C#N)C(=O)c2c(C)[nH]c3ccccc23)cc1OC,-6,-25%,0%,-1,-8%,-7%
COc1cc(-c2nnc3sc(-c4ccncc4)nn23)cc(OC)c1OC,2,-16%,·,3,12µM*,·
Cc1ccc(S(=O)(=O)c2c(N)n(CCCO)c3nc4ccccc4nc23)cc1,-2,-1%,16%,-6,-13%,16%
CCc1ccc(-n2nc(CO)c(C(=O)NCCCCc3ccccc3)n2)cc1,·,-13%,·,·,·,·
O=C(CC1(O)C(=O)N(CCc2ccccc2)c2ccc(Br)cc21)c1ccc(F)cc1 (centres undefined),·,-1%,·,·,·,·
COC(=O)c1sc(NC(=O)COc2ccccc2C)nc1C,-4,6%,·,-7,0%,-8%
O=C(Nc1ccccc1)c1cccc(C(=O)Nc2ccccc2)n1,-5,12%,0%,-19,-1%,·
CCCCOc1ccc(C2=NC(c3ccncc3)=Nc3ccc(OCC)cc3N2)cc1,·,17%,·,·,·,·
CCCCOP(=O)(c1ccc(N(C)C)cc1)C(Nc1ccccc1)c1ccccc1 (centres undefined),-4,-6%,0%,-95*,-8%,-24%
CCN1CCN(CCCN(Cc2ccco2)C(=S)Nc2cc(Cl)ccc2C)CC1,46,-16%,-1%,-10,24µM*,-8%
CCCC1(c2ccccc2)NC(=O)N(CC(=O)N(C)Cc2c(F)cccc2Cl)C1=O (centres undefined),-7,?,-2%,3,24µM*,·
COCC(=O)N(C)[C@H]1C[C@H]2c3[nH]c4ccccc4c3CCN2C(=O)[C@H]1[C@H](C)O,-4,·,·,-1,-5%,·
Cc1cnc(C)c(N2CCN(Cc3cn(C)nc3-c3cccc(Cl)c3)CC2)n1,22,8%,5%,-115*,-5%,-4%
COc1ccc(/C=N/OCC(=O)Nc2nc3ccccc3s2)cc1OC,8,?,-18%,-1,17µM*,4%
Cc1nn(Cc2noc(C(=O)NC(C)c3ccccc3)n2)c(C)c1Br (centres undefined),·,6%,·,·,·,·
SMILES,KCNH2 WT inh,VDR inh,MBNL1-CUG inh,KCNH2 3.1 block,PLK1 PBD inh,CBFb-RUNX1 inh
CCOc1ccccc1N1C(=O)c2ccccc2N/C1=C\N1CCN(C(=O)c2ccco2)CC1,·,-11%,·,·,·,·
COC(=O)c1c(NC(=O)C(=O)N2CCCC2)sc2c1CC(C)(C)OC2,-3,1%,15%,-10,-3%,·
Cc1sc(NC(=O)C2CCCCC2C(=O)O)c(C(N)=O)c1-c1ccc(C(C)(C)C)cc1 (centres undefined),-6,?,4%,3,21µM*,0%
O=C(CNC(=O)c1ccccc1)Sc1ccccc1,-2,45µM*,·,-3,4.7µM*,·
Cc1cccc(N/N=C/c2ccc(O)c(O)c2O)c1,-8,?,1%,0,12µM*,-17%
O=C(O)c1ccc2c3c(cccc13)C(=O)N(c1ccccc1)C2=O,-1,27%,?,-104*,?,?
Cc1ccc(C)c(N2CCN(C(=O)C(C)n3c(C)c4cnn(-c5ccccc5)c(=O)c4c3C)CC2)c1 (centres undefined),·,20%,·,·,·,·
